This note sets out measurements from PubChem BioAssay AID588335 (The Scripps Research Institute Molecular Screening Center, 2011).

The campaign covered roughly 360,000 compounds. About 4,500 (1.2%) were called active. Many of the other results were omitted from the sample, so actives are more common in it than they were. Unmarked numbers belong to inactive results. Rule as the data show it: active = inhibition above about 30%; inactive = the rest.

The nature of this assay: GDH-TPI coupling enzyme inhibitors, primary screen, artefact control for M. tuberculosis FBA inhibitor project, biochemical, absorbance, full deck (AID 588335).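 Also: 0% = DMSO wells and 100% = wells lacking the enzyme.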 Conditions: GDH-TPI coupled enzyme counterscreen, NADH absorbance; at 4.8 µM; active compounds read high.
As for `COc1ccc(C(=O)N2CCN(c3ncccn3)CC2)cc1S(=O)(=O)N1CCOCC1`, the inhibition is 3.64%.
In the case of `Cc1ccc(C(=O)CN2C(=O)NC3(CCc4ccccc43)C2=O)c(C)c1` (configuration not stated), the inhibition was -0.34%.
Take `C/C(=N/NC(=S)Nc1ccccc1)c1ccc2c(c1)OCO2`: the inhibition is 12.9%.
As to `CN1C(CC(=O)Nc2ccc(Br)cc2)c2ccccc2CC1(C)C` (configuration not stated), the inhibition was 2.84%.
In the case of `CC(C)n1c(SCC(=O)Nc2ccccc2N2CCCCC2)nc2c1c(=O)n(C)c(=O)n2C`, the inhibition was 2.5%.
With `COc1ccc(/C=C/C(=O)Nc2ccc3c(c2)OCCO3)cc1OC`, the inhibition was 33.3% (active).
Consider `CCn1nc(NC(=O)c2ccco2)c2cc3ccc(C)cc3nc21`, for which the inhibition is -4.08%.
Take `O=C(N/N=C/c1ccoc1)c1ccc(Cl)cc1Cl`: the inhibition was -4.38%.
In the case of `COc1cc2cc(C(=O)N/N=C/c3cccc(OC)c3OC)[nH]c2cc1OC`, the inhibition is 53.6% (active).
With `COc1ccc(N)cc1NC(=O)CN1CCOCC1`, the inhibition is -1.77%.
On to `CCOc1ccc(NC(=S)NC(=O)/C=C/c2ccc(OC)cc2)c([N+](=O)[O-])c1`, for which the inhibition was 11.6%.
In the case of `CSc1ccccc1NC(=O)CN(C)CC(=O)Nc1cccc(Br)c1` it was -2.5%; in that of `CCC(CC)C(=O)Nc1cccc(C(=O)N2CCCC2)c1`, 2.12%.
For the compound `COc1ccc(/C=C(/NC(=O)c2ccco2)C(=O)Nc2ccc(C(C)=O)cc2)cc1`, the inhibition is 33.5% (active).
The result for `COc1cc(/C=N/NC(=O)Nc2ccccc2)ccc1OCCOc1ccccc1C` reads 18.8%; that for `COc1cccc(C2/C(=C(/O)c3ccc(F)cc3)C(=O)C(=O)N2CCN(C)C)c1` (configuration not stated), 10.2%.
As to `O=C(N/N=C/c1ccc(O)cc1)/C(=C/c1ccc([N+](=O)[O-])cc1)NC(=O)c1ccccc1`, the inhibition was 39% (active).
The result for `CC(C)(C)NC(=O)CSc1nnc(NC(=O)CCc2ccccc2)s1` reads 4.27%; that for `CCOC(=O)/C=c1\s/c(=C\c2ccccc2OC)c(=O)n1CC(=O)N1CCOCC1`, 33.3% (active).
As to `COc1ccc2nc(C)cc(Nc3cccc(C(=O)O)c3)c2c1`, the inhibition was 32.2% (active).
The result for `O=C(NCc1ccccc1)C(c1ccccc1)N(C(=O)c1csnn1)c1ccc(F)cc1` (configuration not stated) reads -1.56%.
In the case of `O=C(NCc1nnc(SCC(=O)N2CCCc3ccccc32)o1)c1ccccc1F` it was 11.2%; in that of `COc1ccc(SC[C@H](Cc2ccccc2)N2CCN(CCc3ccccc3)CCC2=O)cc1`, 3.36%; in that of `CCOC(=O)c1sc(NC(=O)c2sc(C)nc2C)nc1C`, 34.6% (active).
As to `Cc1c(C)c2c(OCC(=O)NCCCO)cc3c(c2oc1=O)CCC(C)(C)O3`, the inhibition is 15%.
As to `CC1(C)COC(c2cccn2Cc2ccccc2Cl)=N1`, the inhibition was 12.7%.
Take `N#CCC(=O)N/N=C/c1ccc(SCC(=O)Nc2ccccc2)o1`: the inhibition is 15.4%.
As to `Cn1cnnc1Sc1ccc(S(C)(=O)=O)cc1[N+](=O)[O-]`, the inhibition is 13%.
Turning to `COc1cc(/C=N/NC(=O)c2cccnc2)ccc1OC(=O)c1cccc(Br)c1`, the inhibition was 7.96%.
Regarding `NC(=O)CN1CCCC1c1ccc2c(c1)OCCO2` (configuration not stated), the inhibition is -7.41%.
In the case of `Cc1cc(C)c2c(-c3ccc(F)cc3)c(C#N)c(=O)n(C)c2n1` it was 12.6%.
Consider `Cn1nccc1/C=N\NC(=O)c1ccc(Cl)cc1`, for which the inhibition was -10.2%.
The result for `CCN(CC)C(=O)C1CCCN(Cc2cccc(Cl)c2)C1` (configuration not stated) reads 11.3%.
In the case of `CCc1c(C)nc(N)n2c(SCC(=O)NC3CCCCC3)nnc12`, the inhibition is 0%.
For the compound `CC(Oc1ccc(F)cc1)C(=O)Nc1cc(S(=O)(=O)N2CCOCC2)ccc1N1CCN(C)CC1` (configuration not stated), the inhibition was -7.32%.
Consider `CC/C(=N\NC(=O)c1ccccc1Cl)c1ccc(Br)s1`, for which the inhibition is 16.7%.
`O=C(N/N=C\c1ccc(-c2ccc(Cl)c(Cl)c2)o1)C(=O)N1CCCC1`: the inhibition is 14.3%.
The result for `CCn1c(=O)c2cc(C(=O)Nc3cccc(C(C)=O)c3)sc2c2ccccc21` reads -0.68%; that for `CC(=CCOc1ccc2ccc(=O)oc2c1)C1=CC(=O)C(C)(C)O1`, 32.7% (active); that for `O=C(NCc1ccc2c(c1)OCO2)c1cc2c(s1)CS(=O)(=O)C2`, 3.7%.
Take `O=C(Oc1cccc(N2C(=O)C3C4c5ccccc5C(c5ccccc54)C3C2=O)c1)c1ccco1` (configuration not stated): the inhibition was 10.9%.
In the case of `CCC1CCCCN1CCCNC(=O)c1cc2c(Cl)nc3ccccc3c2s1` (configuration not stated), the inhibition is 0.39%.
As to `COc1cc(C(=O)N2CCN(S(=O)(=O)c3ccc(C(C)C)cc3)CC2)ccc1OCC(=O)N1CCOCC1`, the inhibition is -5.56%.
In the case of `Cc1ccc(C(=O)N[C@H](C(=O)N2CCN(c3ncccn3)CC2)C(C)C)cc1` it was 4.42%; in that of `COc1ccc(/C=C2\SC(=O)N(CCC(=O)NC3CCS(=O)(=O)C3)C2=O)cc1` (configuration not stated), 41% (active); in that of `CC(NC(=O)C(=O)Nc1nccs1)c1ccccc1` (configuration not stated), 9.56%.
The result for `Cc1cc(OC(=O)c2ccccc2)c([N+](=O)[O-])c(=O)[nH]1` reads 3.89%; that for `O=C(CNC(=O)c1cccnc1)N/N=C/c1cc(Br)c(O)c(Br)c1`, 42% (active).
With `Brc1ccc(CN2CC[C@H]3C=CCc4cccc(c43)C2)cc1`, the inhibition is 6.9%.
The result for `COc1cccc(C(=O)Nc2ccc3nc4n(c(=O)c3c2)CCCCC4)c1` reads 13.4%; that for `Cc1c(NC(=O)C(C)OC(=O)c2c3c(nc4ccccc24)CCC(C)C3)c(=O)n(-c2ccccc2)n1C` (configuration not stated), 3.38%; that for `Cc1ccc2oc(=O)c3cnn(CC(=O)N(Cc4ccco4)C4CCCCC4)c3c2c1`, 0%.
In the case of `Cc1ccc2cc(/C=N/NC(=O)[C@@H]3CCCN3)c(Cl)nc2c1` it was 33.2% (active).
For `O=C1NC(c2ccccc2)=NC1(Nc1ccccn1)C(F)(F)F` (configuration not stated), the inhibition is -8.86%.
Consider `CCCCN(CCCC)CCCNC(=O)CN1C(=O)COc2ccc(S(=O)(=O)N3CCC(C)CC3)cc21`, for which the inhibition was 5.17%.
`Cc1ccc(-c2csc(C(C#N)=C(O)CN3CCN(C(=O)c4ccco4)CC3)n2)cc1`: the inhibition was 21.6%.
The result for `Fc1cc(Br)ccc1NC(=S)Nc1cccnc1` reads -0.63%.
